Only a selection was taken, and hits are over-represented in it overall.
Pf Dd2 growth: blocks in vitro growth of P. falciparum Dd2; AID 1347417; P. falciparum Dd2 growth, SYBR Green, 72 h; Potency, µM (doses to about 28.9 µM), for the others: at the highest dose activity, negative = inhibition, hits mostly inhibitors; hit rate 4.3% among 120,000; active = well fitted inhibition curve with a large enough effect;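 note: plate controls were DMSO vehicle for no effect and reference drug for full effect; nearly all actives have a fitted effect of over 65% in size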
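Infected erythrocytes (Dd2, 0.3% parasitemia, 2.5% hematocrit final) are added to compound in RPMI-1640/Albumax II medium, grown 72 h at 37C in low oxygen, then lysed with saponin/Triton-X containing SYBR Green and read by fluorescence.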
An asterisk follows results filed as active; i = inactive; [ ] = remark or other dose. Potency is the fitted concentration of half-maximal effect.

SMILES	Pf Dd2 growth
CC(=O)N1CCC(n2nccc2NC(=O)c2ccc3c(c2)OCO3)CC1	5%
CS(=O)(=O)N1CCC(C2CCN(C(=O)c3cccc(C#N)c3)C2)CC1 (stereo not drawn)	4%
Cc1ccc2[nH]c(=O)c(CN3CCCN(c4ccncc4)CC3)cc2c1	-9%
COc1ccccc1Nc1nn2c(=O)c3ccc(C(=O)NC(C)c4ccccc4)cc3nc2s1 (stereo not drawn)	-14%
CCNC(=O)c1coc(COc2ccc3c(c2)C(c2ccc(F)cc2)N(C(=O)CC(C)C)CC3)n1 (stereo not drawn)	1.4µM*
O=C(c1ccc(=O)[nH]c1)N1CCCC(CCc2cccc(C(F)(F)F)c2)C1 (stereo not drawn)	-14%
CCN1CCN(c2cc(C)c3cc(NC(=O)c4cccc(C(F)(F)F)c4)ccc3n2)CC1	5.6µM*
COc1ccccc1CCC(=O)N1CCc2nn(C)c(=O)n2CC1	19%
Cc1cc(C)cc(NC(=O)c2sc3nc(-c4ccccc4)cn3c2C)c1	7%
CC(=O)NC[C@@H]1C=C(C)[C@H](CC(=O)N2CCN(C(C)=O)CC2)C[C@H]1C(C)C	-12%[44.1 µM]
Cc1cccc2nnc(N3CCN(C(=O)CCc4ccccc4)CC3)n12	-14%
CCOC(=O)c1cc(-c2ccccc2)n(-c2cccc(C(=O)N(CC)c3ccccc3)c2)c1C	i
O=[S+]([O-])(c1ccccc1)N1CCC2(CC(c3cccc(C(F)(F)F)c3)=NO2)C1 (stereo not drawn)	-23%
CN(C)C(=O)c1cccnc1OC1CCNCC1	19%
COc1ccc(-c2ccc3c(c2)C(=O)N2CCN(C(=O)CC(C)(C)C)C[C@@H]2C(=O)N3)cc1	i
CNC(=O)[C@@H](c1ccccc1)N1CCC[C@H]1C(=O)N1CCC[C@@H]1COC	4%[44.1 µM]
COc1ccc(C(=O)N2CCCC(c3nc(-c4cccnc4)no3)CCNC(=O)CC2)cc1 (stereo not drawn)	-27%
O=C1N(C2CCCCC2)C[C@H]2CN(S(=O)(=O)c3ccc(F)cc3)CCN12	i
COc1ccc2c(c1)-c1nc(NC(=O)c3cccc(Br)c3)sc1CC2	10µM*
COc1ccc(C2Cn3nnc(C(=O)N4CCC(C(=O)NC5CCCCCCC5)CC4)c3CO2)cc1 (stereo not drawn)	-17%
CN1C(=O)C2(CCN(C(=O)CCn3cnnn3)CC2)c2ccccc21	i
COCc1c(C(=O)N2CCCn3ccnc3C2C(C)C)noc1C (stereo not drawn)	3%
CCOCCCNCc1ccc(-c2ccccc2)o1	11µM*
Cc1ccc2nc([C@H]3CCN(Cc4cccs4)C3)[nH]c2c1	-17%[44.1 µM]
O=C(Nc1ccccc1F)N1CC2CCC(C1)N2Cc1ccc(-c2ccccc2)cc1	6%
SMILES	Pf Dd2 growth
Cc1ccc(C(=O)N2CCC3(CC2)N(C)C(=O)CS3(=O)=O)cc1F	24%
Cc1ccc(NC(=O)Cn2cc(S(=O)(=O)Cc3cccc(Cl)c3)c3ccccc32)cc1C	2%
Cc1ccc(CN2C[C@@H]3C[C@H]2C(=O)N(CC2CC2)c2ccccc2O3)cc1	10µM*
Cc1cc(C)c2c(C)c(C(=O)N3CCC(c4nc5ccccc5s4)CC3)oc2c1	8.9µM*
O=C(/C=C/c1ccccc1)Nc1nc2n(n1)C(c1ccc(F)cc1)C=C(c1ccccc1)N2 (stereo not drawn)	10µM*
CCN(CC)CCNC(=O)c1cc(-c2ccc(Br)s2)nc2ccccc12	11µM*
COc1cccc(C(=O)N2CCC(N3C[C@H](O)C[C@H]3C(=O)N3CCN(c4ncccn4)CC3)CC2)c1	-4%
Cc1cc(C(=O)N[C@@H]2CN(c3ncccn3)C[C@H]2CO)c(C)o1	-12%
CCO[C@H]1C[C@@H](O)C12CCN(c1ccc(C#N)cn1)CC2	-2%
CC(=O)N1CC2(Cc3ccccc31)CN([S+](=O)([O-])c1c(C)noc1C)C2	16%
Cc1ccc(OCC(=O)c2ccc3c(c2)N(C(C)C(=O)NCC2CCCO2)C(=O)CO3)cc1C (stereo not drawn)	i
COc1ccc(-c2nc(-c3ccccc3)nc3c2CN(C(=O)c2ccccc2C)CC3)cc1	10µM*
Cc1ccc(-c2csc(-c3c(N)c(C(=O)c4ccc5c(c4)OCO5)n4ccccc34)n2)cc1C	i
CCC1=C(C(=O)OC)C(c2ccc(OC)cc2OC)N2C(CC(=O)NC3CC3)=CSC2=N1 (stereo not drawn)	-6%
O=c1oc2c(CN3CCCC3)c(O)ccc2cc1-c1ccccc1	11µM*
CCc1nn(CC(=O)NCCCN2CCN(C)CC2)c(=O)c2cc3occc3n12	57%
Cc1ccc(-n2nc(C)c3c(C)c(CCC(=O)NCc4ccccc4Cl)c(C)nc32)cc1	5.6µM*
Cc1ccc(C)c(NC(=O)N2C[C@@H](F)C[C@H]2C(=O)N2CCc3ccccc3C2)c1	19%
N#Cc1ccc(N2CCN(C(=O)CCc3ccncc3)CC2=O)cc1	1%
COc1ccc(CN2C(=O)c3oc4ccccc4c(=O)c3C2c2ccc(O)cc2)cc1 (stereo not drawn)	-28%
CNC(=O)c1c(NC(=O)/C=C/c2ccccc2)sc2c1CCC2	-17%
Cc1cc(C)cc(NC(=O)Cn2c(N3CCCCC3)nc(C)c(C)c2=O)c1	i

Assay outcomes from PubChem BioAssay.
